# Screening data as filed in PubChem BioAssay.
# An excerpt weighted towards active compounds, which were near 1.3% of everything screened.
# TRPML1 blocker: blocks the human TRPML1 channel. Q9GZU1. TRPML1-inducible cells, Ca2+ dye fluorescence, FDSS; hits give low values; inhibition of EC80 agonist-evoked calcium signal. activity change, negative = inhibition, % (concentration not given with the values). 0.02% of 390,000 active; in the data active means activity change below about -50%; inconclusive means between about -30% and that limit;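 further: stimulus is agonist 54-4 at its EC80 concentration; on the % scale 0 is the no-effect control and ±100 the full control effect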
# Target sequence (Q9GZU1 whole entry, looked up): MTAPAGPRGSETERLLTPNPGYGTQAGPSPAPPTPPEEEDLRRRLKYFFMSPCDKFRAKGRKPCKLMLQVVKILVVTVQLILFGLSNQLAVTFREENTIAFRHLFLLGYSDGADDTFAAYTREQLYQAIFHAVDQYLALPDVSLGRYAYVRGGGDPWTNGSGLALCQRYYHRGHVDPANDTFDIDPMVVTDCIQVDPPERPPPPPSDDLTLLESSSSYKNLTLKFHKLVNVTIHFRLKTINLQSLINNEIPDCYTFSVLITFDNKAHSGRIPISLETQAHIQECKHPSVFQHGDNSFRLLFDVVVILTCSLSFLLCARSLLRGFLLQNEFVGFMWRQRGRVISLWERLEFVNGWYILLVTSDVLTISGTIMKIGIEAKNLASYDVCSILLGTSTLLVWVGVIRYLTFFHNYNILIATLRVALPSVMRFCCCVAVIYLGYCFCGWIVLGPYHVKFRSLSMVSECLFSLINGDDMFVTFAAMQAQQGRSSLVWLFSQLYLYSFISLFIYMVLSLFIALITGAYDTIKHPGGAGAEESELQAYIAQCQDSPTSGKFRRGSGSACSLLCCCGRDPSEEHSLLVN
#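 Calcium fluorescence in TRPML1-DL cells induced overnight with Tet: a 110 s read after compound pin addition, then a 110 s antagonist read after challenge with 54-4 at 4 uM final (EC80).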
# Vif-A3G inh: Vif-A3G binding inhibition. Q9HC16. HeLa A3G-eYFP + Vif (tagged APOBEC3G with the HIV-1 protein that degrades it), YFP fluorescence, overnight. Potency, µM (series often up to 46.1 µM), for the others: top-dose activity, negative = active, most hits filed as inhibitors. 0.076% of 410,000 active. AID 602310; further: potency means the concentration at half of the fitted maximal effect; on the % scale 0 is the no-effect control and ±100 the full control effect; nearly all actives have a fitted effect of over 60% in size
#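 Read-out is eYFP fluorescence (Ex 488/Em 500-530) from Vif-expressing HeLa A3G-eYFP cells; more signal means A3G escaped Vif-mediated degradation. Cells plated overnight, compound pinned in, incubated overnight at 37 deg C.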
# TRPML1 agonist: agonists of human TRPML1 channel. Q9GZU1. TRPML1-expressing cells, Ca2+ dye fluorescence, FDSS. activation, % (concentration not given with the values). 0.12% of 410,000 active. AID 624414; in the data active means activation above about 50%; inconclusive means mostly about 30% to 49%; further: 0% is about no effect
#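 TRPML1-DL cells, Tet-induced overnight (~16 h, 37 degrees C), loaded 45-90 min at room temperature with Ca8 no-wash calcium dye plus quencher. FDSS fluorescence: 10 s baseline, compound pin-transfer, 110 s agonist read, then EC80 54-4 (4uM final) and 110 s antagonist read.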
# ALOX12 inh: ALOX12 (human) lipoxygenase inhibition | purified 12hLO, xylenol orange hydroperoxide absorbance | Potency, µM (top dose mostly 108 µM), inactives show top-dose activity change, negative = inhibition, usual class: inhibitors | 1.1% of 580,000 active | AID 1671190; further: potency means the concentration at half of the fitted maximal effect; on the % scale 0 is the no-effect control and ±100 the full control effect
#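 Purified human 12hLO (150 nM final) in 25 mM Hepes, 0.01% Triton X-100, pH 7.0 was preincubated 15 min at room temperature with compound. Then 40 uM arachidonic acid was added, 30 min. Hydroperoxide was read by Fe-XO absorbance ratio 573/405 nm.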
# GRP78 ERSR act: induces the endoplasmic reticulum stress response in human glioma cells; U87-MG GRP78 promoter luciferase reporter, 16 h; Potency, µM, without a hit: at the top dose activation, hits mostly activators; 0.02% of 420,000 active; further: potency means the concentration at half of the fitted maximal effect; series mostly up to about 76 µM; % of control where 0% means no effect; nearly all actives have a fitted effect of over 35% in size
#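 Stably transfected U87-MG glioma cells carrying a GRP78-based luciferase sensor; 16 h compound incubation. Luminescence end-point read 10 min after Bright-Glo addition at room temperature.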
# Vif-A3F inh: inhibitors of Vif-A3F interaction; HeLa A3F-eYFP + Vif (tagged APOBEC3F with the HIV-1 protein that degrades it), YFP fluorescence increase; 0.2% of 390,000 active; Potency, µM (doses to about 46.1 µM), without a hit: at the highest dose activity, negative = active; further: potency means the concentration at half of the fitted maximal effect; % of control where 0% means no effect; nearly all actives have a fitted effect of over 65% in size
#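 HeLa cells stably expressing A3F-eYFP plus Vif, plated and incubated overnight at 37 deg C, then exposed to compounds overnight at 37 deg C. Blocked degradation read as raised yellow fluorescence (Ex 488/Em 500-530).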
# The depositor's hits bear a star; ? = inconclusive; nt = no result given; ! = not confirmed by another sample; [ ] = remark or other dose. Unless noted, the call rests on the fitted dose curve; in most records, active means well fitted curve in the direction sought with a large enough effect; inconclusive means small, poorly fitted or top-dose-only effect, or another doubt; inactive means no such curve, though single readings can be large; an effect the other way counts as inactive or inconclusive.
SMILES,TRPML1 blocker,Vif-A3G inh,TRPML1 agonist,ALOX12 inh,GRP78 ERSR act,Vif-A3F inh
CC1=C(C(=O)Nc2ccccc2)C(c2ccc(Cl)cc2)n2c(s/c(=C/c3cccc(OCC(=O)O)c3)c2=O)=N1 (stereo not drawn),-9,2%,0,45µM*,?,0%
O=[N+]([O-])c1ccccc1S(=O)(=O)Nc1ccc(-c2ccc(N3CCOCC3)nn2)cc1,15,-12%,0,-7%,4%,13µM*
CC(Cc1ccccc1)=NNS(=O)(=O)c1ccc([N+](=O)[O-])cc1,7,3%,0,20µM*,-4%,1%
C#CCOCCOCCOCCNc1nc(N2CCN(C(=O)[C@H](CC(N)=O)n3cc(C(N)[C@H](C)CC)nn3)CC2)nc(N2CCN(C(=O)[C@H](CC(N)=O)n3cc(C(N)[C@@H](C)CC)nn3)CC2)n1 (stereo partly drawn),-8,2%,-1,0.63µM*,-4%,3%
CC(C)(C)c1ccc(-c2cc(C[C@H]3CNCC[C@H]3CC(=O)NC3CCCCC3)no2)cc1,nt,nt,nt,32µM*,nt,nt
Cc1cc2oc(=O)cc(CN3CCCCC3C)c2cc1C (stereo not drawn),11,-4%,1,11µM*!,-1%,-2%
CCOc1ccc2c(=O)c(Oc3cc(C)ccc3C)coc2c1,nt,nt,nt,3%,nt,nt
O=C(NC(=S)Nc1ccc(S(=O)(=O)Nc2nccs2)cc1)c1ccccc1,-14,-5%,0,?,-4%,-7%
COc1cc(OC)cc(C(=O)/C(=C/c2cccs2)c2nc3ccccc3o2)c1,nt,nt,nt,-4%,nt,nt
C#CCNC(=O)C[C@@H]1C[C@@]2(C(=O)OCC)CCCC=C2N(Cc2ccc3c(c2)OCO3)C1=O,nt,nt,63*,-2%,nt,nt
COc1ccc(CN(CCC(c2ccccc2)c2ccco2)C(=O)c2ccco2)cc1 (stereo not drawn),-1,1%,0,50µM*,-4%,1%
N#CC1=C(N)SC(N)=C(C#N)C1c1cccc(Oc2ccccc2)c1,-10,?,0,14µM*,0%,?
Cc1sc(NC(=O)CCCC(=O)O)c(C#N)c1C,16,0%,0,-6%,-2%,1%
CC(C)c1cccc(NC(=O)c2ccc3c(c2)NC(=O)CS3)c1,nt,nt,nt,-27%,nt,nt
O=C(CCCN1CCN(c2ccccc2)CC1)c1ccc(F)cc1,-2,2%,-1,1%,-7%,-4%
Cc1ccc(C(=O)N2CCN(C(c3ccc(F)cc3)c3ccc(F)cc3)CC2)o1,nt,nt,nt,47%,nt,nt
CCOc1[nH]c(/N=C/c2ccco2)c(C#N)c1C#N,0,2%,2,18µM*,8%,-16%
Cc1cc(C)cc(NC(=S)NCc2ccc3[nH]c4c(c3c2)CCCC4)c1,10,-5%,0,40µM*,-2%,-3%
O=C(Nc1ccccc1C(F)(F)F)c1nn(-c2ccc(Cl)cc2)ccc1=O,nt,nt,nt,23%,nt,nt
Cc1ccc(-n2nc3ccc(N)cc3n2)cc1C,4,-10%,0,45µM*,-8%,5%
COc1ccc(NC(=O)c2cc(=O)c3cc(C)ccc3o2)cc1OC,nt,nt,nt,-11%,nt,nt
CC(C)N1CCN(S(=O)(=O)c2ccc3ccccc3c2)CC1,4,0%,0,0.79µM*,-4%,-18%
O=C(O)c1cccc(N/N=C/c2cn(-c3ccccc3)nc2-c2cccs2)c1,-19,-2%,0,45µM*,-6%,0%
FC(F)(F)c1ccc(Cl)c(N/N=C/C(c2ccccc2)c2ccccc2)c1,nt,nt,nt,14%,nt,nt
CC1=NN(c2ccccc2)C(=O)/C1=C/c1ccc(Cl)cc1,14,3%,-1,6.3µM*,-2%,-11%
Cc1cccc(OC[C@H]2C[C@@H](NC(=O)Nc3ccccc3)[C@H](O)[C@@H]2O)n1,nt,nt,nt,-12%[176 µM],nt,nt
N#C/C(=C\c1ccc(-c2ccc(C(=O)O)cc2)o1)c1nc2ccccc2[nH]1,7,?,61*,?,4%,?
Cc1[nH]c2ccccc2c1C1c2ccccc2C(=O)N1CCC(=O)N1CCN(c2ccccc2)CC1 (stereo not drawn),nt,nt,nt,6%,nt,nt
CS(=O)(=O)N1CCCCC1C(=O)NC1CCCCCCC1 (stereo not drawn),nt,nt,nt,0%,nt,nt
